ROMK primary = modulators of human ROMK potassium channel | P48048 | Tet-inducible ROMK, thallium flux fluorescence; actives lie on both sides | B-score at 10 µM | actives 2% (n = 130,000);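 active means signal ratio slope over the read window, or its plate-corrected B-score, at least 3 SD from the plate mean, either direction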;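 further: B-score of the F/F0 ratio slope over 7 to 12 s after thallium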
S1P4 antag = blocks the human S1P4 receptor. O95977. S1P4-expressing cells, antagonist mode, reporter read-out. inhibition, % at 4.98 µM. actives 0.26% (n = 220,000). AID 1510; in the data active means inhibition above about 29%;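 further: 0% = wells stimulated with agonist and 100% = vehicle wells without agonist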
S1P4 agonist = human S1P4 receptor agonism; O95977; S1P4-expressing cell line, agonist reporter assay; activation, % at 4.98 µM; actives 0.35% (n = 220,000); AID 1509; in the data active means activation above about 11%;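 further: 0% = DMSO vehicle and 100% = reference agonist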
KCC2 mod = KCC2 (human) Cl- transport modulation. KCC2 cells, thallium flux FluoZin-2 fluorescence. actives 2.2% (n = 190,000). AID 1456. B-score of Tl+ flux slope (higher = more flux/activation; lower = inhibition) at 10 µM;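 active means thallium flux slope and its plate-corrected score both differing from the plate sample mean at a set confidence after two filtering rounds, in either direction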;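 further: slope of fluorescence scaled to starting intensity during 10 to 20 s after thallium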
RAM network inh = inhibitors of the yeast RAM network | inhibition, % at 50 µM | AID 868 | S. cerevisiae dse1pr::URA3 reporter, 5-FOA growth OD615, 2 d; analog-sensitive cbk1-as2 kinase mutant strain | actives 1.8% (n = 190,000);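 active means inhibition above a set limit, 3 SD over mean compound inhibition, cut at about 8.4% in these data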;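 further: 0% = DMSO-only wells with no growth and 100% = 10 µM 1-NA-PP1 full growth; inhibition rescues growth on 5-FOA so higher OD means more RAM inhibition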
S1P3 antag = blocks the human S1P3 receptor. Q99500. CHO S1P3 NFAT-BLA reporter, FRET fluorescence, antagonist mode. inhibition, % at 4.98 µM. actives 0.27% (n = 170,000). AID 485;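 active means inhibition above the plate cutoff, the mean inhibition of test wells on that plate plus 3 SD, cut at about 28% in these data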;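 further: cells challenged with S1P at its EC80 of 0.8 µM; blue over green emission ratio from cleaved BLA substrate after 4 h stimulation; 0% = S1P-stimulated wells and 100% = unstimulated DMSO-only wells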
S1P4 agonist cf = human S1P4 agonism, confirmation. shares compounds with S1P4 agonist. S1P4 agonist cell-based reporter assay. activation, % at 4.98 µM. actives 7% (n = 740). AID 1523; in the data active means activation above about 12%;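 further: 0% = vehicle and 100% = full reference agonist response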
S1P1 agonist = human S1P1 agonism as S1P4 agonist counter-screen; actives 4% (n = 740); AID 1563; S1P1 agonist cell-based assay, activation; shares compounds with S1P4 agonist; activation, % at 4.98 µM; in the data active means activation above about 21%;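 further: 0% = vehicle wells and 100% = reference agonist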
Numbers without * were called inactive. This is a sample that favours compounds with a hit; in the whole collection about 5.1% have one here.

Screening CC(Nc1cccnc1)=C(C#N)C#N returned ROMK primary 0.377, S1P4 antag -7.9, S1P4 agonist 11.9*, KCC2 mod 1.67, RAM network inh 0.4, S1P3 antag -3.6, S1P4 agonist cf -2.7 and S1P1 agonist 15.4.
`Cc1ccc(C2=N/C(=C\c3c(C)nn(-c4ccccc4)c3N3CCCC3)C(=O)O2)cc1` gave ROMK primary -0.621, S1P4 antag -20.6, S1P4 agonist -0.3, KCC2 mod 0.613, RAM network inh 5.6 and S1P3 antag -6.1.
CN(C)CCCN=C(NO)c1ccc(Cl)cc1Cl was read as ROMK primary 0.169, S1P4 antag 4.5, S1P4 agonist -0.4, KCC2 mod 0.412 and S1P3 antag -0.1.
Screening COc1cccc(C2=NOC(C(=O)NCc3ccccc3)C2)c1 (stereo not given) returned S1P4 antag -14.4, S1P4 agonist 0.8, KCC2 mod -0.0505, RAM network inh 1.5 and S1P3 antag 24.4.
`COc1ccc(NC(=O)CSc2nc3ccccc3n2-c2ccccc2)c([N+](=O)[O-])c1` gave S1P4 antag -5.5, S1P4 agonist 44.5*, KCC2 mod -0.33, RAM network inh 2.4, S1P3 antag -3.4, S1P4 agonist cf -0.6 and S1P1 agonist -2.8.
Screening CCN(N)C(=S)Nc1ccc(F)cc1 returned ROMK primary 0.251, S1P4 antag 3.7, S1P4 agonist 32.9*, KCC2 mod -0.223, RAM network inh 3.2, S1P3 antag -1.2, S1P4 agonist cf -1.4 and S1P1 agonist -7.6.
For COc1cccc(CNC(=S)Nc2cc(OC)ccc2OC)c1 the results were ROMK primary 1.46, S1P4 antag -0.2, S1P4 agonist 0.1, KCC2 mod 0.0641, RAM network inh 2.1 and S1P3 antag 3.0.
For CCc1nc(SCC(=O)N2CCCc3ccccc32)c2c(=O)n(C)c(=O)n(C)c2n1 the results were S1P3 antag 15.3.
Screening Cc1cc(OC(=O)CNC(=O)OC(C)(C)C)c2c(C)cc(=O)oc2c1 returned ROMK primary -0.56, S1P4 antag -14.4, S1P4 agonist 48.1*, KCC2 mod -0.464, RAM network inh 1.4, S1P3 antag 11.3, S1P4 agonist cf -2.1 and S1P1 agonist -7.1.
O=C(c1ccccc1)N1CCC(c2nc3c(nnn3Cc3ccccc3Cl)c(=O)[nH]2)CC1 was read as S1P4 antag -6.7, S1P4 agonist 54.8*, KCC2 mod -0.5, RAM network inh 0.9, S1P4 agonist cf -2.0 and S1P1 agonist -1.7.
`CCOC(=O)c1cc(-c2ccccc2)sc1NC(=O)COC(=O)c1cccc(S(N)(=O)=O)c1` gave ROMK primary -0.632, S1P4 antag -2.8, S1P4 agonist 0.8, KCC2 mod 0.178, RAM network inh 5.7 and S1P3 antag 8.8.
`COc1ccc(S(=O)(=O)Nc2cc(C)ccn2)cc1` gave ROMK primary -0.304, S1P4 antag -4.2, S1P4 agonist 4.2 and RAM network inh 0.1.
For O=C(N/N=C1\CCCc2ccccc21)c1ccc([N+](=O)[O-])cc1 the results were S1P4 antag -13.2, S1P4 agonist 11.7*, KCC2 mod 3.1*, RAM network inh 1.2, S1P4 agonist cf -3.1 and S1P1 agonist -0.2.
Screening COc1ccc(C(=O)C(CCCCC(CN(C)C)C(=O)c2ccc(OC)cc2)CN(C)C)cc1 (stereo not given) returned ROMK primary -1.83, S1P4 antag -0.7, S1P4 agonist -4.5, KCC2 mod -0.581 and RAM network inh 1.3.
CCn1c(O)c(N=N)c2ccccc21 was read as ROMK primary -0.358, S1P4 antag 6.9, S1P4 agonist 0.5, KCC2 mod 0.286, RAM network inh -0.7 and S1P3 antag -12.6.
COc1cccc(Nc2nc(-c3sc(NC(=O)c4ccco4)nc3C)cs2)c1 was read as S1P4 antag -7.2, S1P4 agonist 28.6*, KCC2 mod 0.929, RAM network inh 1.7, S1P4 agonist cf -2.9 and S1P1 agonist -4.2.
COc1ccc(Cl)cc1N(CC(=O)NCC(C)C)S(=O)(=O)c1ccc(C)c([N+](=O)[O-])c1 was read as ROMK primary 1.96, S1P4 antag -11.1, S1P4 agonist 25.3*, KCC2 mod -0.482, RAM network inh 5.0, S1P3 antag 3.9, S1P4 agonist cf -2.4 and S1P1 agonist -5.1.
CC(C)(C)c1ccc(C(=O)N2CCC(C(=O)NCc3ccncc3)CC2)cc1 was read as S1P4 antag -7.6, S1P4 agonist 16.4*, KCC2 mod 0.23, RAM network inh -0.9, S1P3 antag -10.1, S1P4 agonist cf -0.5 and S1P1 agonist -1.0.
CCn1cc(/C=C/C(=O)Nc2c(C)nn(Cc3ccccc3C)c2C)cn1 was read as ROMK primary 0.745, S1P4 antag -18.8, S1P4 agonist 20.4*, RAM network inh 0.6, S1P3 antag -2.9, S1P4 agonist cf -0.8 and S1P1 agonist 3.1.
Screening C/C(CC(=O)Nc1cc(Cl)ccc1C)=N\NC(N)=O returned S1P4 antag 4.6, S1P4 agonist -0.2, KCC2 mod 1.74 and S1P3 antag 3.5.
CCOC(=O)C1CCN(c2cc(C)nc3cc(-c4cccc(F)c4)nn23)CC1 was read as ROMK primary -0.489, S1P4 antag 4.4, S1P4 agonist 12.7*, KCC2 mod -0.141, RAM network inh 1.7, S1P3 antag -13.8, S1P4 agonist cf -0.9 and S1P1 agonist 3.2.
`S=C1NC[C@H](c2ccccc2)N1CC1CCCCC1` gave S1P4 antag -13.3, S1P4 agonist 1.5, KCC2 mod 0.258, RAM network inh -1.0 and S1P3 antag 4.2.
`O=C(Cc1nnc(NC(=O)Nc2ccc(F)cc2)s1)NCc1ccccc1` gave ROMK primary -0.287, S1P4 antag 11.1, S1P4 agonist -0.8, KCC2 mod -0.437 and S1P3 antag 17.6.
For CCC(CO)[n+]1c(C)cc(/C=C2\Sc3ccccc3N2Cc2ccccc2)cc1C (stereo not given) the results were S1P4 antag 2.6, S1P4 agonist 0.1, KCC2 mod inactive, RAM network inh 1.6 and S1P3 antag 0.3.
Screening Cc1c(C)c2cc(Cl)c(O)c(CN3CCN(C)CC3)c2oc1=O returned ROMK primary -0.031, S1P4 antag -2.5, S1P4 agonist 15.3*, RAM network inh -1.2, S1P4 agonist cf -1.4 and S1P1 agonist -5.0.
CCC1CCCCN1C(=S)Nc1ccc(OC(F)F)cc1 (stereo not given) was read as S1P4 antag -0.5, S1P4 agonist 12.5*, KCC2 mod 0.181, RAM network inh 0.4, S1P3 antag -21.8, S1P4 agonist cf -2.0 and S1P1 agonist -3.4.
Screening O=C(Cn1cncn1)NCc1ccc(Cl)cc1 returned ROMK primary 0.126, S1P4 antag -11.2, S1P4 agonist 13.2*, KCC2 mod 0.0774, RAM network inh 0.0, S1P3 antag -1.2, S1P4 agonist cf -2.3 and S1P1 agonist -6.4.

Assay outcomes as filed in PubChem BioAssay.
